The record followed here is PubChem BioAssay (NCI).

Test systems include RPMI-8226 leukemia; OVCAR-8 ovarian; OVCAR-5 ovarian; OVCAR-4 ovarian; SK-OV-3 ovarian; IGROV1 ovarian; OVCAR-3 ovarian; NCI/ADR-RES ovarian; BT-549 breast; MDA-MB-435 melanoma; SW-620 colon; MCF7 breast; HCT-116 colon; HCC-2998 colon; KM12 colon; T-47D breast; HS 578T breast.
Common to all, as to assay: NCI-60 one-dose screen, 48 h (100 = growth as untreated, 0 = no growth, -100 = all killed)
Common to all, as to settings: 10 µM unless noted

This is part of a sample that, as a whole, favours compounds with a hit. Of some 83,000 tested, about 20% had one in any assay.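 Single-dose data. Exposure time 48 hours. Values below 10 considered active.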 A number with no mark means an inactive call. The source made the active and inactive calls.

On to `C[N+](C)(C)CCCCCCCCCC[N+](C)(C)C`, for which the growth in the experiment on RPMI-8226 leukemia was 96%; with OVCAR-8 ovarian it was 98.7%; in the experiment on OVCAR-5 ovarian it was 117%; with OVCAR-4 ovarian, 87.2%; in the experiment with SK-OV-3 ovarian, 106%; in the experiment on IGROV1 ovarian, 91.5%. In addition, the growth in the experiment on OVCAR-3 ovarian was 105%; with NCI/ADR-RES ovarian it was 98.4%; with BT-549 breast, 78.7%; in the experiment with MDA-MB-435 melanoma, 103%; in the experiment with SW-620 colon, 95.8%; in the experiment with MCF7 breast it was 91%. In addition, the growth was 106% in the experiment with HCT-116 colon, 105% with HCC-2998 colon and 103% with KM12 colon.

For the molecule `O=C(N/N=C/c1ccc([N+](=O)[O-])o1)c1ccc(O)cc1`, the growth in the experiment on RPMI-8226 leukemia was 39.8%; in the experiment with OVCAR-8 ovarian, 17.6%; in the experiment with OVCAR-5 ovarian it was 78.7%; with OVCAR-4 ovarian it was 42%; in the experiment on SK-OV-3 ovarian, 63.8%; with IGROV1 ovarian, 30.5%. Besides, the growth in the experiment with OVCAR-3 ovarian is 23.4%; in the experiment with NCI/ADR-RES ovarian it was 36.6%; with T-47D breast it was 44.2%; in the experiment with BT-549 breast it was 59.4%; in the experiment on MDA-MB-435 melanoma it was -79.5% (active); in the experiment on SW-620 colon, 18.2%. The growth is 11.4% in the experiment with HCT-116 colon, 62.9% with HCC-2998 colon and 33% in the experiment on KM12 colon.

Regarding `O=C(Nc1cccc(-n2ccc3c(NC(=O)c4ccccc4)nccc32)c1)c1ccc(Cl)c(Cl)c1`, the growth in the experiment on RPMI-8226 leukemia was -51.3% (active); in the experiment with OVCAR-5 ovarian it was -36.4% (active); in the experiment on OVCAR-4 ovarian, -88.7% (active); with SK-OV-3 ovarian it was 18.7%; in the experiment with IGROV1 ovarian, -52.1% (active); with OVCAR-3 ovarian, -81.3% (active). Moreover, the growth in the experiment with NCI/ADR-RES ovarian was -28.1% (active); with T-47D breast it was -55.4% (active); with BT-549 breast, -75.7% (active); in the experiment on MDA-MB-435 melanoma, -78.1% (active); in the experiment on SW-620 colon it was -80.3% (active); in the experiment on MCF7 breast it was -83.6% (active). The results for the growth with HCT-116 colon, with HCC-2998 colon and in the experiment on KM12 colon were -97.6% (active), -90.9% (active) and -75.2% (active), respectively.

Take `CCOC(=O)C1C(=O)C=C(c2cc(OC)c(OC)c(OC)c2)CC1c1sc(N(C)Cc2ccccc2)nc1Cl` (stereo not given): the growth with OVCAR-8 ovarian is 82%; in the experiment with OVCAR-5 ovarian it was 101%; in the experiment with OVCAR-4 ovarian, 86.8%; with SK-OV-3 ovarian, 85.2%; in the experiment on IGROV1 ovarian, 95.6%; with OVCAR-3 ovarian, 91.6%. Further, the growth is 55.9% with HS 578T breast; 86.3% in the experiment with NCI/ADR-RES ovarian; 66.6% in the experiment with T-47D breast; 92.1% in the experiment with BT-549 breast; 95.1% in the experiment on MDA-MB-435 melanoma; 95.7% in the experiment on SW-620 colon. Also, the growth is 77.4% with MCF7 breast, 72.6% in the experiment with HCT-116 colon, 105% in the experiment on HCC-2998 colon and 93.6% with KM12 colon.

Turning to `O=C(c1ccccc1)C(CCc1ccccn1)CCc1ccccn1`, the growth in the experiment with OVCAR-8 ovarian is 109%; with OVCAR-5 ovarian, 99.6%; in the experiment with OVCAR-4 ovarian, 111%; with SK-OV-3 ovarian it was 95.8%; with IGROV1 ovarian it was 93.2%; in the experiment on OVCAR-3 ovarian, 103%. Also, the growth in the experiment with HS 578T breast is 121%; with NCI/ADR-RES ovarian, 105%; in the experiment on T-47D breast, 92.3%; in the experiment with BT-549 breast it was 106%; in the experiment on MDA-MB-435 melanoma, 108%; in the experiment with SW-620 colon, 107%. The growth in the experiment with MCF7 breast was 106%; with HCT-116 colon, 94%; in the experiment on HCC-2998 colon, 96.5%; in the experiment with KM12 colon, 109%.

On to `COc1cc(NC(=O)CSc2nc3ccc(Cl)cc3c(=O)n2Cc2ccccc2)cc(OC)c1OC`, for which the growth in the experiment with OVCAR-8 ovarian was 68.7%; in the experiment with OVCAR-5 ovarian it was 85.4%; in the experiment on OVCAR-4 ovarian it was 81.1%; with SK-OV-3 ovarian, 72%; with IGROV1 ovarian, 84.9%; with OVCAR-3 ovarian it was 77.7%. Besides, the growth was 47.4% in the experiment with HS 578T breast; 67.7% in the experiment with NCI/ADR-RES ovarian; 55.7% in the experiment with T-47D breast; 31.2% in the experiment with BT-549 breast; 78.2% with MDA-MB-435 melanoma; 81.6% in the experiment on SW-620 colon. For the same molecule, the growth in the experiment with MCF7 breast is 70.2%; in the experiment with HCT-116 colon it was 51.6%; in the experiment on HCC-2998 colon, 90.5%; in the experiment with KM12 colon it was 51.5%.

In the case of `CCOC(=O)c1cnc(SCC)nc1SC#N`, the growth with OVCAR-8 ovarian is 96.8%; in the experiment with OVCAR-5 ovarian it was 94%; in the experiment on SK-OV-3 ovarian it was 115%; in the experiment with IGROV1 ovarian, 98.7%; with OVCAR-3 ovarian, 87.3%; with HS 578T breast, 121%. For the same molecule, the growth with NCI/ADR-RES ovarian was 100%; in the experiment with T-47D breast, 80.8%; with BT-549 breast, 115%; in the experiment on MDA-MB-435 melanoma, 77.5%; in the experiment with SW-620 colon, 60%; in the experiment on MCF7 breast, 87.7%. Further, the growth was 64.2% in the experiment with HCT-116 colon, 108% in the experiment on HCC-2998 colon and 101% with KM12 colon.

Regarding `COc1cc(OC)c(C(=O)/C=C/c2cccc(OC(C)=O)c2)cc1CC=C(C)C`, the growth in the experiment on RPMI-8226 leukemia was 7.53% (active); with OVCAR-5 ovarian, 107%; in the experiment on OVCAR-4 ovarian it was 75.1%; in the experiment on SK-OV-3 ovarian, 102%; in the experiment on IGROV1 ovarian, 59.2%; in the experiment on OVCAR-3 ovarian, 37.7%. Also, the growth is 99% in the experiment with HS 578T breast; 72% in the experiment on NCI/ADR-RES ovarian; 52.3% with T-47D breast; 81.8% in the experiment on BT-549 breast; 73.6% in the experiment on MDA-MB-435 melanoma; 35.5% in the experiment on SW-620 colon. Further, the growth with MCF7 breast is 44.6%; with HCT-116 colon it was 47.1%; with HCC-2998 colon it was 72.9%; in the experiment with KM12 colon, 68.8%.

`COc1cc(/C=C/c2cc(/C=C/c3ccc(O)c(OC)c3)n(C(=O)c3ccccc3Br)n2)ccc1O`: the growth with RPMI-8226 leukemia was 14.3%; in the experiment on OVCAR-8 ovarian it was 27.7%; in the experiment on OVCAR-5 ovarian, 84.5%; with SK-OV-3 ovarian it was 16.6%; with IGROV1 ovarian it was 25%; in the experiment on OVCAR-3 ovarian, 12.6%. In addition, the growth was 3.59% (active) in the experiment with HS 578T breast; 28.1% in the experiment with NCI/ADR-RES ovarian; 49% in the experiment on T-47D breast; 14.5% in the experiment on BT-549 breast; -30.5% (active) in the experiment with MDA-MB-435 melanoma; 20.9% in the experiment on SW-620 colon. Besides, the growth with MCF7 breast was 20.2%; with HCT-116 colon it was 6.9% (active); in the experiment with HCC-2998 colon, 40.9%; in the experiment with KM12 colon it was 4.98% (active).
